In the library only some 8.8% were active in any assay of this set; here they are far more common.
HTT cytoprotect: Huntington cell model cytoprotection by ATP luminescence | PC12 HTT-Q103 induced, cytoprotection, ATP luminescence, 40 h | Potency, µM (series often up to 56.4 µM), without a hit: cytoprotection (ATP increase), most hits filed as activators | 230,000 tested, 0.14% active; active means well fitted curve in the direction sought with a large enough effect; inconclusive means small, poorly fitted or top-dose-only effect, or another doubt; inactive means no such curve, though single readings can be large; an effect the other way counts as inactive or inconclusive; further: % of control where 0% means no effect; nearly all actives have a fitted effect of over 45% in size
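Stable PC12 Q103-GFP cells in serum-supplemented, phenol red-free DMEM; induction by tebufenozide at 100 nM final; compound dose series; cell viability quantified luminescently from ATP.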
Lamin A splicing: modulators of lamin A splicing; AID 1487; Potency, µM (top dose mostly 46.1 µM), inactives show top-dose ratio change, negative = inhibition, actives largely listed as inhibitors; 200,000 tested, 0.01% active; HeLa LMNA splicing GFP/RFP minigene ratio, 48 h; active means well fitted inhibition curve with a large enough effect in the signal ratio, with a control signal flat, not every such curve was filed as active; inconclusive means small, poorly fitted or top-dose-only effect, or effect the other way, or a change in a side signal; the % refers to the signal ratio; further: on the % scale 0 is the no-effect control and ±100 the full control effect
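S3 HeLa cells stably expressing lamin A-EGFP splicing minigene plus DsRed2, 600 cells/well, 48 h compound exposure at 37C. Laser-scanning cytometry; analysed as GFP (500-530 nm)/RFP (575-640 nm) total intensity ratio; 0.5% DMSO vehicle.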
HPGD inh: blocks human HPGD enzyme activity; P15428; purified HPGD, NADH fluorescence kinetic, PGE2 substrate; Potency, µM, without a hit: at the highest dose activity change, negative = inhibition, hits mostly inhibitors; 150,000 tested, 4.3% active; AID 894; further: on the % scale 0 is the no-effect control and ±100 the full control effect
Target sequence (P15428 whole entry, looked up): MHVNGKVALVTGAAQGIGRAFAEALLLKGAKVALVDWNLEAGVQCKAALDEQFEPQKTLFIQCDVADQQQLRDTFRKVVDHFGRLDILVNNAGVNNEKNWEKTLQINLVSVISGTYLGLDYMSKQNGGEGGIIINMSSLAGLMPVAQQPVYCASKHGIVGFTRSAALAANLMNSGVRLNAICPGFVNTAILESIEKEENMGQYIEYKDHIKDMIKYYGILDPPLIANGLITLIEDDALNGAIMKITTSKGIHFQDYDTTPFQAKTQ
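NADH formation kinetics: reaction with 30 uM PGE2 and 1 mM NAD+ (final), 20 nM enzyme, Tris-HCl pH 8 with Tween 20, after 15 min compound preincubation at room temperature. Fluorescence change, last versus first of five reads.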
HTT aggregate: inhibitors of mutant huntingtin aggregate formation in PC12 cells; PC12 HttQ103-GFP aggregates, Acumen cytometry, 40 h; Potency, µM (series often up to 46.1 µM), for the others: at the top dose activity change, negative = inhibition, most hits filed as inhibitors; 220,000 tested, 1.1% active; AID 1688; active means well fitted curve in the direction sought with a large enough effect; inconclusive means small, poorly fitted or top-dose-only effect, or another doubt; inactive means no such curve, though single readings can be large; an effect the other way counts as inactive or inconclusive; further: on the % scale 0 is the no-effect control and ±100 the full control effect; nearly all actives have a fitted effect of over 60% in size
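Ecdysone-promoter PC12 model expressing HTT exon 1 Q103 fused to GFP, induced by tebufenozide at 100 nM final. Compounds titrated; aggregates sized 1–25 µm scored on a 488 nm laser cytometer.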
ALDH1A1 inh: inhibitors of human aldehyde dehydrogenase 1A1; Potency, µM (titrated, usually from 75.3 µM), inactives show at the highest dose activity, negative = inhibition, usual class: inhibitors; Purified ALDH1A1, NADH fluorescence, propionaldehyde substrate; P00352; 220,000 tested, 7.3% active;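 further: plate controls were no enzyme wells and a reference inhibitor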
Target sequence (P00352 whole entry, looked up): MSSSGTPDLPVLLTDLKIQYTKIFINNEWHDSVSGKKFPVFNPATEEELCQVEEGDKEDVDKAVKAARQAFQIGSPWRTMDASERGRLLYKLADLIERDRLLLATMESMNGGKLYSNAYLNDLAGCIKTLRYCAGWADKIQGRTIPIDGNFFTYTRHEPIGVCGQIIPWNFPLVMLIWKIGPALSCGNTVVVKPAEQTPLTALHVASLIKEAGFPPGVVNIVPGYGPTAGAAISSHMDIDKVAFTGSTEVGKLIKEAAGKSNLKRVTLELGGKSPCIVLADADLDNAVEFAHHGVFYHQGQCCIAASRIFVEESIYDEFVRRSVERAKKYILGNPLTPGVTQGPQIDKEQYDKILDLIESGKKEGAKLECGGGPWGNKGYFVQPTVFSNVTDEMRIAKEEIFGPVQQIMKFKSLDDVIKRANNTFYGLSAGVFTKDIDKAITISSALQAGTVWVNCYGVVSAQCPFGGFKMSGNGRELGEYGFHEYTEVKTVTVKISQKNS
Numbers without * were called inactive; u = inconclusive; x = no result given; [ ] = dose if it differs, or a comment. Unless noted, the call rests on the fitted dose curve; in most records, active means well fitted inhibition curve with a large enough effect (not every such curve was filed as active); inconclusive means small, poorly fitted or top-dose-only effect, or another doubt; inactive means no such curve, though single readings can be large or run the other way. Potency means the concentration at half of the fitted maximal effect.

SMILES	HTT cytoprotect	Lamin A splicing	HPGD inh	HTT aggregate	ALDH1A1 inh
COc1ccc(Cc2nn3c(-c4cc(OC)c(OC)c(OC)c4)nnc3s2)cc1	-3.8%[10 µM]	u	22.4µM*	19.5%	11.2µM*
CCC(C)NC(=O)c1ccc(C(=O)c2ccccc2)cc1 (configuration not stated)	-4.3%[10 µM]	7.0%[46 µM]	x	-19.2%	u
COC(=O)c1ccc(CN(Cc2ccc(OC)c(OC)c2)S(=O)(=O)c2cc(C(=O)Nc3cccc(C)c3)ccc2F)cc1	x	-0.9%[46 µM]	x	x	x
COc1cc2c(=O)n(Cc3ccccc3)c(=O)n(CC(=O)NCC3CCCO3)c2cc1OC (configuration not stated)	13.9%	-0.7%	u	7.4%	u
O=C(/C=C/c1ccccc1)NC(NC(=S)Nc1cc(Cl)ccc1Cl)C(Cl)(Cl)Cl (configuration not stated)	-30.5%	4.5%[0.0737 µM]	-7.9%	2.82µM*	22.4µM*
CCc1nnc(NC(=O)c2ccc3ccccc3n2)s1	-78.7%	x	x	-11.3%	17.8µM*
Cc1csc(SCC(=O)Nc2cc(S(=O)(=O)N3CCOCC3)ccc2N2CCOCC2)n1	0.9%[10 µM]	x	x	4.9%[9.22 µM]	x
Cc1ccccc1-n1c(-c2csc(C)c2C)n[nH]c1=S	x	-2.4%	-24.5%	u	u
CCOC(=O)c1[nH]ncc1CN1CCCC(C(=O)c2ccc(SC)cc2)C1 (configuration not stated)	2.1%	x	x	-7.4%	35.5µM*
O=C(Nc1ccccc1C(=O)OCc1cc(=O)n2c3c(sc2n1)CCCC3)c1ccc(F)cc1	x	11.5%[46 µM]	x	x	x
Cc1cccc2cc(CN(C(=O)c3cnccn3)C3CCCCC3)c(Cl)nc12	-10.0%[10 µM]	-9.8%	-14.7%	-20.4%	-4.5%
C/C(=C\C[Si](C)(C)C)CC[C@H](O)C1=CCCCC1=O	-23.2%	x	-9.3%	x	5.9%
O=C(NCCOc1ccccc1)c1ccc2c(c1)OCO2	-52.8%	1.2%	-2.5%	-16.5%	-2.4%
O=C(Nc1ccccc1)Nc1ccc(C(=O)N2CCOCC2)cc1	18.3%	-7.0%	15.8µM*	-6.6%	3.1%
CCOc1ccc(C(=O)NCC(c2ccc3c(c2)OCO3)N2CCN(c3ccc(F)cc3)CC2)cc1 (configuration not stated)	x	-4.6%[46 µM]	x	x	x
O=C(O)C12C[C@H]3C[C@@H](C1)CC(n1ncc(N4CCN(c5ccccc5)CC4)c(Cl)c1=O)(C3)C2	-17.9%[10 µM]	-14.0%	-15.6%	-14.7%	1.26µM*
COC(=O)C1=C(NC(=O)c2ccccc2[N+](=O)[O-])CCS1	-39.7%	x	x	-10.9%	2.6%
COc1ccc(C(=O)CC(c2ccccc2)C2CCCCC2=O)cc1 (configuration not stated)	-0.8%	-10.9%	-15.4%	6.1%	0.501µM*
CCN1CCCC1Cn1c(-c2ccccc2)nc2c(N3CCOCC3)nc(C)nc21 (configuration not stated)	20.5%	x	u	x	u
Cc1ccc(CNC(=O)c2ccc(CS(=O)(=O)Cc3ccc(F)cc3)o2)cc1	x	-4.0%[46 µM]	x	x	x
Cc1ccc2[nH]c3c(c2c1)CN(C(=O)CN1CCN(Cc2ccc4c(c2)OCO4)CC1)CC3	6.7%	-4.1%	-12.9%	u	u
O=C(Nc1cc(C(F)(F)F)ccc1N1CCOCC1)C1Cc2ccccc2CN1C(=O)c1ccco1 (configuration not stated)	2.6%[10 µM]	16.0%	u	u	22.4µM*
O=C(Cn1cnc([N+](=O)[O-])n1)N/N=C/c1ccccc1O	-55.4%	-3.4%	-4.4%	8.91µM*	3.2%
CC(=O)N1CCN(c2ccc(NC(=O)C(C)Oc3ccc(Cl)cc3Cl)cc2)CC1 (configuration not stated)	2.8%	9.4%	20µM*	19.2%[9.22 µM]	u
COc1ccc(NC(=O)C(=O)NCC(c2cccnc2)N2CCc3ccccc3C2)cc1 (configuration not stated)	x	14.1µM*	x	x	x
SMILES	HTT cytoprotect	Lamin A splicing	HPGD inh	HTT aggregate	ALDH1A1 inh
CCCCNC(=O)c1onc(CCl)c1C(=O)OC	-86.9%	u	-14.8%	u	14.1µM*
N#C/C(=C\c1c(N2CCCCC2)nc2ccccn2c1=O)C(=O)NCc1ccco1	10.2%[10 µM]	-0.5%	-27.4%	-24.5%	28.2µM*
COc1cc(C2c3sc(=O)[nH]c3SC3C(=O)N(c4ccc(Br)cc4)C(=O)C32)ccc1O (configuration not stated)	11.2%[10 µM]	x	x	-3.8%[9.22 µM]	x
Cc1cc(-c2nn(-c3ccccc3F)cc2CN(C)CC(O)CO)c(C)s1 (configuration not stated)	-6.0%[10 µM]	x	x	9.7%[9.22 µM]	4.8%
COc1ccc2nc(Cl)c(C#N)cc2c1	6.7%[10 µM]	22.3%[46 µM]	x	-1.7%[9.22 µM]	3.6%
O=C(CSc1nnnn1-c1cccc2ccccc12)Nc1ccc(N2CCOCC2)c(Cl)c1	-1.6%	4.3%	-6.4%	u	1.78µM*
CC(=O)N1CCCc2cc(S(=O)(=O)N3CCC(C(=O)Nc4cccc(Cl)c4C)CC3)ccc21	x	-9.6%[46 µM]	x	x	x
COC(=O)c1sccc1NC(=S)N1CC(C)CC(C)C1 (configuration not stated)	7.0%	4.9%	u	9.0%	7.94µM*
CCc1nnc(NC(=O)CSc2nnc(-c3ccco3)n2C)s1	-6.1%	1.9%	-3.1%	14.5%	2.9%
O=C1/C(=C/c2ccccc2)SC(=S)N1N1C(=O)C2CC2C1=O (configuration not stated)	u	x	x	-6.7%	0.5%
O=C(NCc1cccnc1)c1cccnc1-c1nc2ccccc2s1	-10.2%	-3.8%	-18.5%	-3.9%	20µM*
CCN(CC)C(=O)NC(c1ccc(C)c(F)c1)C(Cl)(Cl)Cl (configuration not stated)	14.8%[10 µM]	u	-8.6%	1.2%	4.8%
O=C1C2C3C=CC(C4CC34)C2C(=O)N1Cc1ccco1 (configuration not stated)	5.3%[10 µM]	8.0%	-0.6%	11.6%	22.4µM*
Cc1cccc(N2CC(O)=C(c3nc4ccccc4n3C)C2=N)c1	-22.0%	-5.3%	11.2µM*	14.4%	5.9%
CCOc1cc(C(=O)N2CCN(C/C=C/c3ccccc3)CC2)cc(OCC)c1OCC	-24.2%	-0.7%	-3.1%	-6.8%	1.3%
COc1cccc(Cn2c(=O)c(-c3cccc(F)c3)nc3cncnc32)c1	-54.1%	x	20µM*	x	-6.6%
Cc1ccc(S(=O)(=O)C2(C(=O)N3CCCC(C)C3)CC2)cc1 (configuration not stated)	1.5%	12.7%	25.1µM*	2.2%	1.1%
Cc1c(C(=O)N(C)C)sc2c1c(=O)n(-c1ccccc1C(F)(F)F)c(=O)n2Cc1ccccc1C#N	x	-3.7%[46 µM]	x	x	x
Cc1ccc(-n2c(C)cc(C3N=C(N)Nc4nc5ccccc5n43)c2C)c(C)c1 (configuration not stated)	-21.7%[10 µM]	-10.0%	-6.3%	-5.8%	12.6µM*

Screens from PubChem.
